Shown are actives, neighbours in structure and some others; about 4.1% of the full set was active somewhere.
PRMT1 inh = PRMT1 (human) inhibition, primary screen. recombinant PRMT1, activity-based probe fluorescence polarization. inhibition, % at 2.79 µM. actives 1.3% (n = 370,000). AID 652257;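 active = inhibition above about 21% made by adding two undisclosed values, limit read from the data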
UHRF1 binding = human UHRF1 methylated DNA binding inhibitors. actives 0.75% (n = 370,000). inhibition, % at 4.4 µM. AID 687016. UHRF1 binding to methylated oligo, TR-FRET. Q96T88; in the data active = inhibition above about 21%;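 note: UHRF1 SRA domain binding a hemimethylated CpG hairpin DNA probe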
MBD2 inh = blocks human MBD2 binding to methylated DNA | TR-FRET, MBD2 binding to methylated oligonucleotide | inhibition, % at 4.4 µM | Q9UBB5 | actives 0.31% (n = 370,000); in the data active = inhibition above about 13%
Target sequence (Q9UBB5 whole entry, looked up): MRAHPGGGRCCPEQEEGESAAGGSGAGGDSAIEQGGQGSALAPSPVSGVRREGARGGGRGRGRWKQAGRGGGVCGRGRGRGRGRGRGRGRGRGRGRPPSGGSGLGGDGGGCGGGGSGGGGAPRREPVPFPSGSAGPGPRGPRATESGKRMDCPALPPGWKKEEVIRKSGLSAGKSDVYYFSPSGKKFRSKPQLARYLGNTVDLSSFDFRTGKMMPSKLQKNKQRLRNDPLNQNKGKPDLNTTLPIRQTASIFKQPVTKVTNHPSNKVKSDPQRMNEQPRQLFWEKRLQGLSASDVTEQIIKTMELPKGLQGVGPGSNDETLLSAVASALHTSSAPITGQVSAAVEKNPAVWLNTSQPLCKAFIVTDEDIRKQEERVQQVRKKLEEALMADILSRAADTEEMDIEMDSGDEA
LEDGF integ inh = blocks HIV-1 LEDGF/p75-dependent DNA integration; actives 0.64% (n = 370,000); TR-FRET IN-LEDGF/p75 DNA integration, Eu/Cy5; inhibition, % at 3.7 µM;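 active = inhibition above the screen-wide mean plus 3 SD, cut at about 13% in these data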;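 note: signal is the Cy5 over europium emission ratio at 671 and 618 nm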
ABHD5 PLIN5 PPI = ABHD5-PLIN5 protein interaction inhibition; Q00G26+Q8WTS1; Split G. princeps luciferase complementation, luminescence, 4 h; actives 0.78% (n = 360,000); inhibition, % at 4 µM;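 active = inhibition above the mean inhibition across every tested compound plus 3 SD, cut at about 22% in these data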
rCAG binder = r(CAG) repeat RNA binding. TO-PRO-1 dye displacement fluorescence. inhibition, % at 3 µM. actives 1.3% (n = 370,000). AID 651821;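 active = inhibition above the plate cutoff, the mean of all test compounds on that plate plus 3 SD, cut at about 35% in these data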;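 note: higher means more dye released from RNA so lower well fluorescence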
PRMT1 inh conf = confirmation of human PRMT1 inhibitors. inhibition, % at 2.79 µM. shares compounds with PRMT1 inh. actives 42% (n = 3,300). recombinant His-PRMT1, activity-based probe fluorescence polarization. AID 687036;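 active = mean inhibition across replicates above the hit cutoff derived for the earlier primary screen, cut at about 22% in these data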
A number is an active result; 0 = inactive; - = no result given.

SMILES | PRMT1 inh | UHRF1 binding | MBD2 inh | LEDGF integ inh | ABHD5 PLIN5 PPI | rCAG binder | PRMT1 inh conf
O=C1CC(NC23CC4CC(CC(C4)C2)C3)C(=O)N1c1ccc2c(c1)OCO2 (centres undefined) | 65 | 0 | 0 | 0 | 0 | 0 | 0
N#C/C(=C\C=C\c1ccccc1[N+](=O)[O-])C(=O)NC1CCCCC1 | - | - | - | - | 0 | - | -
CCC(/C=C1\Sc2ccc(OC)cc2N1CCO)=C\c1sc2ccc(OC)cc2[n+]1CCO | 69.8 | 0 | 0 | 0 | 43.4 | 0 | 0
CSC1=NSC2=NC(=O)/C(=C\c3coc4ccccc4c3=O)C(=N)N12 | 31 | 0 | 0 | 0 | 0 | 0 | 72
CCCN(C(=O)c1cc(-c2ccco2)nc2ccccc12)c1c(N)n(Cc2ccccc2)c(=O)[nH]c1=O | 32.9 | 0 | 0 | 0 | 0 | 0 | 0
Cc1cccc(N2C(=O)CC(n3ccnc3)C2=O)c1C (centres undefined) | 36.2 | 0 | 0 | 0 | 0 | 0 | 0
Cc1ccc(/C=C/C(=O)Nc2nccs2)o1 | 29.2 | 0 | 0 | 0 | 0 | 0 | 0
COc1cc(NC(=O)c2[nH]c(C)c(C(C)=O)c2C)c(OC)cc1Cl | 0 | 0 | 0 | 0 | - | - | -
CCOc1ccccc1NC(=O)CSc1c(C)n[nH]c1C | 25 | 0 | 0 | 0 | 0 | 0 | 0
COC(=O)c1sc(NC(=O)C2CCCO2)c(C(=O)OC)c1C (centres undefined) | 0 | 0 | 0 | 0 | 0 | 0 | -
OCCN1CCN(C(=S)c2ccc(Cl)cc2)CC1 | 32 | 0 | 0 | 0 | 0 | 0 | 40
COc1ccc(CN2CN3Cc4cc(F)ccc4C3CS2(=O)=O)cc1 (centres undefined) | 0 | 0 | 0 | 0 | - | 0 | -
COc1ccc(N2CCN(CCC(=O)c3ccc4ccccc4c3)CC2)cc1 | 44 | 0 | 0 | 0 | 0 | 0 | 28
CCN1/C(=C/C(=O)c2ccco2)Sc2ccccc21 | 45 | 0 | 0 | 0 | 0 | 0 | 0
CCC(=O)Nc1c(C#N)c2nc3ccccc3nc2n1-c1ccc(C)cc1 | 0 | 0 | 0 | 0 | 0 | 0 | -
CCCCCCCCN1C(=O)[C@@H](CC(=O)N2CCCCC2)C[C@@]2(C(=O)OC)C1=C[C@H](C1CCCC1)O[C@@H]2C | 0 | 0 | 0 | 0 | - | 0 | -
CC(C)C[C@H]1COc2cc(N3CCSCC3)ccc2S(=O)(=O)N1C | 0 | 0 | 0 | 0 | - | 0 | -
COc1ccc(NC(=O)CSC2CC(=O)N(c3ccc4c(c3)OCCO4)C2=O)cc1 (centres undefined) | 36 | 0 | 0 | 0 | 0 | 0 | 23
COC(=O)c1ccc2nc(-c3ccc(OC)c(OC)c3)c(Cc3ccsc3)n2c1 | 0 | 0 | 0 | 0 | 0 | 0 | -
COC(=O)Cn1cnc2c(NC(=O)c3ccccc3)ncnc21 | 0 | 0 | 0 | 0 | - | 0 | -
Cc1cccc2sc(N(CCCN(C)C)C(=O)c3nc4ccccc4s3)nc12 | 0 | 0 | 0 | 0 | 0 | 0 | -
COCc1cc(N2CCN(C(=O)OC(C)(C)C)C[C@@H]2C)ccc1N1CC[C@@H](O)C1 | 50.5 | 0 | 0 | 0 | - | 0 | 0
O=C1C=C(Nc2ccc(Cl)cc2)CC(c2ccco2)C1 (centres undefined) | 0 | 0 | 0 | 0 | 0 | 0 | -
C=CCNC(=O)c1ccsc1N | 27.4 | 0 | 0 | 0 | 0 | 0 | 0
CCNc1nc(CN2CCOCC2)nc2sc3c(c12)CCC3 | 0 | 0 | 0 | 0 | 0 | 0 | -
SMILES | PRMT1 inh | UHRF1 binding | MBD2 inh | LEDGF integ inh | ABHD5 PLIN5 PPI | rCAG binder | PRMT1 inh conf
Cc1cccc(/N=C/c2c(O)[nH]c3ccccc23)n1 | 0 | 0 | 0 | 0 | 0 | 0 | -
O=C(CSc1ccc(-c2ccco2)nn1)NCc1ccccc1 | 41 | 0 | 0 | 0 | 0 | 0 | 0
COc1ccccc1NC(=O)CSc1nc2c(sc3ccccc32)c(=O)n1CCN(C)C | 70 | 0 | 0 | 0 | 0 | 0 | 72
O=c1[nH]c2c(s1)C=Nc1ccccc1N2 | 69 | 0 | 0 | 0 | 0 | 0 | 85
CN(C)S(=O)(=O)c1ccc(C(=O)Nc2nnc(-c3ccco3)o2)cc1 | 0 | 0 | 0 | 0 | 0 | 0 | -
NC(=O)SCC(=O)Nc1ccccc1C(=O)O | 37 | 0 | 0 | 0 | 0 | 0 | 81
O=C1CC(N2CCC(c3nc4ccccc4[nH]3)CC2)C(=O)N1c1cccc(F)c1 (centres undefined) | 43.1 | 0 | 0 | 0 | 0 | 0 | 0
C[C@H](O)[C@@H]1C(=O)N2CCc3c([nH]c4cccc(-c5ccccc5)c34)[C@@H]2C[C@@H]1N(C)C(=O)OCc1ccccc1 | 0 | 0 | 0 | 0 | - | 0 | -
CCOC(=O)c1c(/N=C/c2cccc([N+](=O)[O-])c2O)sc(C)c1C | 28.2 | 0 | 0 | 0 | 0 | 0 | 0
CC(=O)c1sc2nc(-c3cccs3)ccc2c1N | 73 | 0 | 0 | 0 | 0 | 0 | 29
CC(=O)NC1C(=O)N=C(SCC(=O)NC(C)c2ccccc2)NC1=O (centres undefined) | 31 | 0 | 0 | 0 | 0 | 0 | 0
NC(=O)CSCc1nc2ccccc2s1 | 27 | 0 | 0 | 0 | 0 | 0 | 0
CC(C)C[C@H]1COc2cccc(N3CCCC3)c2S(=O)(=O)N1C | 0 | 0 | 0 | 0 | - | 0 | -
C[C@H]1COc2cc(Br)ccc2S(=O)(=O)N1Cc1cn(Cc2ccccc2)nn1 | 0 | 0 | 0 | 0 | - | 0 | -
Cc1ccc(-c2cc(C(=O)NN=Cc3sccc3C)[nH]n2)cc1C | 0 | 0 | 0 | 0 | - | 0 | -
CCOC(=O)[C@]12CCCCC/C=C\1N(Cc1ccc(OC)cc1)C(=O)[C@H]2CC(=O)NCCCCc1ccccc1 | 0 | 0 | 0 | 0 | - | 0 | -
Cc1ccc(C2=N/C(=C\c3coc4ccccc4c3=O)C(=O)O2)cc1 | 37 | 0 | 0 | 40 | - | 0 | 0
CC(C)C[C@@H]1COc2cc(Br)ccc2S(=O)(=O)N1Cc1cn(Cc2ccc(Cl)cc2)nn1 | 0 | 0 | 0 | 0 | - | 0 | -
Cc1oc(-c2ccc(Cl)cc2)cc1C(=O)O | 0 | 0 | 0 | 0 | 0 | 0 | -
CCOC(=O)C[n+]1c(C)sc2ccc(OC)cc21 | - | - | - | - | 0 | - | -
CCCOc1ccc(NC(=O)CC2C(=O)OCC3CCCCN32)cc1 (centres undefined) | 36 | 0 | 0 | 0 | 0 | 0 | 0
COc1ccc2c(c1)SCCC2=O | 0 | 0 | 0 | 0 | 0 | 0 | -

Bioassay records as filed in PubChem.
